# An excerpt weighted towards active compounds, which were near 9.4% of everything screened.
# ELG1 genotox – induces genotoxicity in HEK293T cells with luciferase-tagged ELG1. HEK293T ELG1-luciferase reporter, luminescence, 16 h. AID 504466. 330,000 tested, 1.3% active. Potency, µM (highest dose often 46 µM), for the others: at the highest dose activity change, positive = activation, usual class: activators; further: % of control where 0% means no effect; nearly all actives have a fitted effect of over 60% in size
#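 Genotoxic stress is detected as increased luminescence from luciferase-tagged ELG1 in HEK293T cells, measured with ONE-Glo after a 16 hr treatment at 37 °C.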
# SMN2 splice enh – SMN2 splice variant enhancement. AID 1458. HEK293 SMN2-luciferase splicing reporter, luminescence, 30-36 h. 210,000 tested, 2.8% active. Potency, µM (doses to about 46.1 µM), inactives show top-dose activity change, positive = activation, actives largely listed as activators; further: % of control where 0% means no effect; nearly all actives have a fitted effect of over 55% in size
#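 HEK293 cells carry an SMN2 minigene-luciferase reporter in which exon 7 inclusion puts luciferase in frame. Cells were seeded at 2000 cells/well, attached for 10-12 hours, then exposed to compounds for 30-36 hours at 37C before ONE-Glo luminescence.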
# NPC1 promoter act – activators of NPC1 promoter; 320,000 tested, 2.4% active; Huh7 NPC1 promoter luciferase reporter, 24 h; Potency, µM (series often up to 9.22 µM), for the others: at the highest dose activation, usual class: activators; further: % of control where 0% means no effect; nearly all actives have a fitted effect of over 60% in size
#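 Stably transfected Huh7 (NPC1 promoter→luciferase), 1500 cells/well in Opti-MEM + 10% FBS, 2 h settle, then compound 24 h at 37 °C. Luminescence after 10 min with Amplite reagent.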
# ELG1 repair inh – inhibitors of ELG1-dependent DNA repair in HEK293T cells | Potency, µM (doses to about 46.1 µM), without a hit: top-dose activity change, negative = inhibition, hits mostly inhibitors | HEK293T ELG1-luciferase reporter, luminescence, 16 h; DNA damage induced by 5-fluorouridine | 330,000 tested, 2.3% active; further: on the % scale 0 is the no-effect control and ±100 the full control effect; nearly all actives have a fitted effect of over 55% in size
#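 5-Fluorouridine DNA damage + compound/DMSO, 2,000 cells/well, 16 h, 37 °C/5% CO2. ONE-Glo, 30 min RT, luminescence. Readout = decrease in reporter signal.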
# FLuc modulator – firefly luciferase modulation, counter-screen for miR-21 project; P08659; purified FLuc, Km substrates, luminescence inhibition; Potency, µM (doses to about 57.5 µM), for the others: at the highest dose activity change, negative = inhibition, actives largely listed as inhibitors; 360,000 tested, 6.9% active;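 further: plate controls were vehicle for no effect and reference inhibitor for full effect; nearly all actives have a fitted effect of over 55% in size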
# Target sequence (P08659 whole entry, looked up): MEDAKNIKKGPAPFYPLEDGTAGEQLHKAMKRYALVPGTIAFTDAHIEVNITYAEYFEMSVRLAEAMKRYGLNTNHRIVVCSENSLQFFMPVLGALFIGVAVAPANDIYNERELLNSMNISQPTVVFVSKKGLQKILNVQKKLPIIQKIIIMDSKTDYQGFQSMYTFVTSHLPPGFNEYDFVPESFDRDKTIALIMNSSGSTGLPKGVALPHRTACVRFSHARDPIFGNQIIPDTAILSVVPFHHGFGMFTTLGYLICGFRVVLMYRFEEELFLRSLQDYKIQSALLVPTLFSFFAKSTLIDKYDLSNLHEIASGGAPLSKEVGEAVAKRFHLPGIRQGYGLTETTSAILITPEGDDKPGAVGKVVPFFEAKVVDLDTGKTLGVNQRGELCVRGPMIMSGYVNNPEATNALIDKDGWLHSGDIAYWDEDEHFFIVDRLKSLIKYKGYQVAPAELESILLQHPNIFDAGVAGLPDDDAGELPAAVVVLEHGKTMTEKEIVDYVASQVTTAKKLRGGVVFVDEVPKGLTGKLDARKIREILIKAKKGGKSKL
#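 Biochemical qHTS of compounds, final roughly 60 µM downward over six points, against 10 nM purified firefly luciferase using Km concentrations of substrates (10 uM D-luciferin, 10 uM ATP) in Tris acetate pH 7.5 buffer; luminescence output.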
# Rab9 prom act – activators of Rab9 promoter; Huh7 Rab9 promoter-luciferase reporter, luminescence, 24 h; Potency, µM (highest dose often 9.22 µM), inactives show at the top dose activation, negative = inhibition, usual class: activators; 320,000 tested, 2.8% active; further: % of control where 0% means no effect; nearly all actives have a fitted effect of over 60% in size
#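 Using Huh7 cells stably transfected with Rab9 promoter–luciferase, compounds were incubated 24 h at 37 °C, 5% CO2; luciferase luminescence was read 10 min after reagent addition.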
# Numbers without * were called inactive; ? = inconclusive; . = not tested or not shown; [ ] = another dose, or the depositor's remark. The call rests on the fitted dose curve; in most records, active means well fitted curve in the direction sought with a large enough effect; inconclusive means small, poorly fitted or top-dose-only effect, or another doubt; inactive means no such curve, though single readings can be large; an effect the other way counts as inactive or inconclusive. Potency means the concentration at half of the fitted maximal effect.
SMILES,ELG1 genotox,SMN2 splice enh,NPC1 promoter act,ELG1 repair inh,FLuc modulator,Rab9 prom act
COc1ccc(-c2cc(C(=O)Nc3cccc(S(=O)(=O)NCc4ccco4)c3)c3ccccc3n2)cc1OC,-11.6%,21.7%,-3.8%,5.17µM*,?,-10.1%
O=S(=O)(c1ccc(F)cc1)N1CCN(c2nc(-c3ccc(F)cc3)cs2)CC1,-5.8%,-34.1%,-0.2%,22.4%,-2.8%,-3.4%
Cc1cc([N+](=O)[O-])cc(/C=N\NC(=O)C2COc3ccccc3O2)c1O (stereo unspecified),3.1%,.,-0.5%,20.6µM*,-13.1%,-2.3%
C=CCn1cccc(/C=C/C(=O)c2ccc(C(C)(C)C)cc2)c1=S,-18.9%,-104.1%,-1.4%,?,13.5µM*,-8.2%
COC(=O)c1ccc(NC(=O)CC2C(=O)N(c3cccc(OC)c3)C(=O)N2Cc2cccc(OC)c2)cc1 (stereo unspecified),.,.,.,.,5.7%,.
CC(=O)c1cc(-c2ccc(F)cc2)n(CC(=O)NCc2ccc(C)cc2)c1C,.,.,.,.,5.4%,.
CN(C)c1ccc(C(=O)C(=O)c2ccccc2)cc1,16.7%,.,17.6%,?,23.9µM*,?
COc1cc(OC)cc(C(=O)NCC(=O)OCC(=O)c2cc(C)n(Cc3ccco3)c2C)c1,0.1%,-6.3%,-3.3%,6.8%,26.9µM*,-2.0%
COC(=O)CNC(=O)C1(C)C=CCN1C(=O)c1ccccc1 (stereo unspecified),?,11.2µM*,14.7%,?,15.1µM*,?
O=C(Cc1cccs1)Nc1cccc([N+](=O)[O-])c1,-3.2%,-3.6%,-0.7%,18.2%,-11.8%,24.0%
Cc1ccc(S(=O)(=O)NC(Cc2ccccc2)C(=O)NN)cc1 (stereo unspecified),-4.3%,.,-1.1%,-2.2%,0.6%,-0.3%
Cc1ccc(NC(=O)/C(C#N)=C/c2ccc(C(C)C)cc2)cc1C,.,-0.1%,.,.,-19.1%,.
COC(=O)[C@@]1(Cc2ccc(OC)cc2)[C@H]2c3cc(C(=O)N4CCCC4)n(CCc4c[nH]c5cc(F)ccc45)c3C[C@H]2CN1C(=O)c1ccccc1,.,-12.9%,.,.,.,.
COc1ccc(CNC(=O)CSc2nnc(C)c3c(C)n(-c4ccccc4)nc23)c(OC)c1,.,.,.,.,-15.2%,.
CCOC(=O)C1(Cc2ccccc2)CCCN(C(=O)C=C(C)C)C1 (stereo unspecified),?,.,?,?,16.9µM*,3.55µM*
C/C(=N/NC(=O)c1cc(C2CC2)[nH]n1)c1cccs1,?,2.51µM*,0.355µM*,?,1.51µM*,0.282µM*
C=CC[C@@H](CC(=O)N[C@H](CO)Cc1ccccc1)C(=O)N[C@H](COC(=O)[C@@H](CC=C)Cc1ccc(F)cc1)Cc1ccccc1,6.1%,.,.,-13.4%,.,.
COc1ccc(Nc2cc(C)c3ccccc3n2)cc1,?,?,27.7%,?,13.5µM*,?
COc1cc(/C=C/C(=O)NC(=O)c2ccccc2O)ccc1OC(C)=O,?,.,?,?,3.01µM*,?
CC(C)(C)c1ccc(N2C(=N)SCC2=O)cc1,-2.6%,.,0.2%,6.3%,-17.7%,-0.8%
COc1ccc(/C=N/NC(=O)c2cc(C)oc2C)cc1OC,9.4%,.,5.8%,0.0%,?,8.9%
Cc1[nH]c2ccccc2c1-c1csc(N)n1,2.4%,.,-5.3%,-13.5%,0.2%,1.5%
COc1cc(/C=N/NC(=O)Cn2nnc3ccccc32)ccc1O,-0.2%,9.7%,-3.4%,8.8%,-6.1%,11.5%
CCCn1c(C)cc(C(=O)CSc2nc3nc(C)cc(C)n3n2)c1C,-0.4%,-18.3%,-1.1%,?,21.3µM*,-0.4%
O=C(CSc1nnc(SCc2ccc(Cl)cc2)s1)N1CCN(C(=O)c2ccco2)CC1,-1.0%,-7.9%,0.6%,6.9%,9.53µM*,-9.1%
SMILES,ELG1 genotox,SMN2 splice enh,NPC1 promoter act,ELG1 repair inh,FLuc modulator,Rab9 prom act
O=C(NC1CC1)c1cc(-c2cccs2)on1,.,.,.,.,10.7µM*,.
COc1ccc2sc(NC(=O)CC(C)C)nc2c1,18.4µM*,?,?,?,10.7µM*,4.47µM*
CC(C)c1ccc(NC(=O)COc2ccc(F)cc2C(=O)c2cnn(-c3ccccc3)c2)cc1,16.0%,?,0.3%,?,9.53µM*,?
COc1ccc(NC(=O)Cn2ccn(-c3ccc(F)c(F)c3)c(=O)c2=O)cc1Cl,.,.,.,.,2.9%,.
COc1ccccc1C(=O)Nc1cccc(-c2cn3ccsc3n2)c1,-6.5%,17.9%,9.3%,?,4.26µM*,13.0%
O=C(NC(=S)NNC(=O)c1ccccc1O)c1ccco1,0.6%,-9.4%,4.4%,26.1%,21.3µM*,0.5%
Cc1ccnc(Nc2nc(-c3ccccc3)cs2)c1,?,.,1.41µM*,?,1.07µM*,?
O=S(=O)(O)c1cc(O)c2c(O)c(N=Nc3cc(Cl)ccc3O)c(S(=O)(=O)O)cc2c1,-4.4%,.,-7.1%,?,21.3µM*,-9.5%
COc1ccc(Nc2ncnc3onc(C)c23)cc1Cl,.,.,.,.,-0.3%,.
O=C(O)c1ccc(/C=N/Nc2cccc(C(F)(F)F)c2)cc1,?,10µM*,2.82µM*,?,21.3µM*,2.51µM*
Cc1noc(C)c1S(=O)(=O)N(CC(=O)NCc1ccccc1Cl)c1ccc(C(C)C)cc1,.,-9.4%,.,.,3.2%,.
CCOC(=O)c1c(C)[nH]c(C(=O)COC(=O)CSC)c1C,2.6%,7.9%,-2.6%,17.2%,10.7µM*,-6.4%
C[C@H](CO)NC(=O)[C@H]1C[C@@H]1[C@H](NP(=O)(c1ccccc1)c1ccccc1)c1ccccc1,.,-16.0%,.,.,.,.
Cc1cc(C=O)c(C)n1-c1cccc(C(=O)O)c1,0.2%,.,-2.2%,12.7%,3.7%,-7.0%
COC(=O)c1ccc2ncccc2c1,5.2%,19.7%,12.5%,?,?,-0.2%
NC(=O)C1CC(=O)N(c2ccc(OCC(=O)Nc3ccccc3F)cc2)C1 (stereo unspecified),?,.,?,?,16.9µM*,2.24µM*
Cn1c(SCC(=O)NC2CC2)nnc1-c1cccs1,26.1%,.,3.98µM*,?,?,3.98µM*
N/C(=N\OC(=O)CC1CCCCC1)c1ccc(Cl)cc1,?,.,4.0%,?,7.57µM*,-5.1%
CCC(=O)Nc1cc2nn(-c3ccc(OC)cc3)nc2cc1C,0.411µM*,-9.2%,0.1µM*,?,0.301µM*,?
CCOC(=O)c1nnn(C(CC)C(=O)Nc2ccc(F)cc2)c1C(=O)OCC (stereo unspecified),.,-2.7%,.,.,-1.1%,.
Cc1ccc(NP(=O)(c2ccc(N(C)C)cc2NC(=O)c2cccs2)N2CCOCC2)cc1Cl (stereo unspecified),-0.7%,13.9%,0.1%,16.4µM*,?,-2.3%
Cc1ccc(OCC(=O)Nc2ccc3nn(-c4ccc(C)cc4)nc3c2)cc1,.,?,.,.,-13.2%,.
CCCOc1ccc(C(=O)Nc2ccc(NC(=O)c3cccs3)cc2)cc1,4.9%,.,0.6%,0.6%,-2.8%,12.1%
COc1ccc(-c2cc(=O)oc3cc(OCC(=O)N(C)C)ccc23)cc1,1.6%,.,-3.3%,3.6%,-0.8%,-37.3%
Cc1onc(-c2ccccc2)c1-c1nnc(-c2ccccc2C(F)(F)F)o1,-8.8%,.,-1.6%,?,-3.2%,-0.8%

# Assay outcomes from PubChem.
